In PubChem BioAssay (NCI):
The panel holds about 83,000 compounds, 20% with a hit somewhere; the sample as a whole holds those more often.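 How to read the values: 0–100, growth inhibition (40 = 60% inhibited); 0, no net growth; -100 to 0, cell death (-40 = 40% of starting cells died; -100 = all dead).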 Activity calls are given as the source filed them. How the source made its calls: active means growth percent below 10; inactive means the rest.

Legend:
Test in all cases: NCI-60 one-dose screen, 48 h (100 = growth as untreated, 0 = no growth, -100 = all killed)
Conditions in all cases: 10 µM unless noted
[1] = system: SK-MEL-2 melanoma
[2] = system: EKVX NSCLC
[3] = system: SN12C renal
[4] = system: UO-31 renal
[5] = system: TK-10 renal
[6] = system: ACHN renal
[7] = system: CAKI-1 renal
[8] = system: A498 renal
[9] = system: CCRF-CEM leukemia
[10] = system: MOLT-4 leukemia

Measured: growth

O=C(/C=C(/C=C/c1ccc2[nH]ccc2c1)OB(F)F)/C=C/c1ccc2[nH]ccc2c1
active: [2] 4.65% | [4] 2.63% | [5] 5.77% | [6] -22.4% | [7] -14.5% | [9] -19.9% | [10] -4.43%
inactive: [1] 25.8% | [3] 10% | [8] 32.5%

COc1ccc(-c2nn(-c3cccc(Cl)c3)cc2-c2cc(-c3ccc(Br)cc3)nc(N)n2)cc1
inactive: [1] 99.7% | [2] 92.3% | [3] 92.7% | [4] 76% | [5] 104% | [6] 103% | [7] 77.3% | [8] 81.6% | [9] 92.7% | [10] 88.3%

CCOC(=O)c1c(NC(=O)c2cccc(C(F)(F)F)c2)sc2c(CN(C)C)c(O)ccc12
inactive: [1] 108% | [2] 98.8% | [3] 90% | [4] 48.9% | [5] 113% | [6] 45.5% | [7] 71.1% | [8] 82% | [10] 43.4%
active: [9] 9.93%

O=C1/C(=C/c2ccccc2O)CC/C1=C\c1ccccc1O
inactive: [1] 105% | [2] 56.9% | [3] 27.7% | [4] 46.4% | [5] 160% | [6] 70.2% | [7] 92.4% | [8] 108%
active: [9] 1.74% | [10] 6.67%

CCn1cc(C(=O)O)c(=O)c2cc(F)c(N3CCN(CC(=O)Nc4ccc(S(=O)(=O)Nc5nccc(C)n5)cc4)C(C)C3)c(F)c21 (stereo not given)
inactive: [1] 119% | [2] 111% | [3] 98% | [4] 83.3% | [5] 129% | [6] 102% | [7] 88.6% | [8] 111% | [9] 102% | [10] 123%

CCCCNC(=O)CC1=C(C)/C(=C/c2[nH]c(-c3ccc[nH]3)cc2OC)N=C1C
active: [4] -5.12% | [7] 4.74% | [8] 3.74% | [10] 7.6%
inactive: [1] 22.1% | [2] 36.4% | [3] 35.3% | [5] 33.5% | [6] 13.7% | [9] 27.2%

CCC(=O)Oc1ccc(-c2ccccc2)cc1Br
inactive: [1] 110% | [2] 102% | [3] 104% | [4] 102% | [5] 101% | [6] 113% | [7] 98.7% | [8] 63.5% | [9] 102% | [10] 111%

COc1cc(C2c3cc(OC(C)=O)c(OC)cc3CC3C(=O)OCC32)ccc1OC(C)=O (stereo not given)
inactive: [1] 132% | [2] 111% | [3] 93.2% | [4] 78.2% | [5] 122% | [6] 94.3% | [7] 97.1% | [8] 180% | [9] 92.4% | [10] 112%

CCCCCCCCCCCCCCCCCCOc1ccccc1CC(=O)OCC[N+](C)(C)C
inactive: [1] 64.8% | [2] 46.9% | [3] 10% | [4] 61.3% | [5] 18% | [6] 55.8% | [8] 45.1%
active: [7] 9.52% | [9] 5.24% | [10] -7.37%

O=C1c2c(c3c4ccccc4[nH]c3c3ccc4ccccc4c23)C(=O)N1CCN1CCNCC1
active: [6] -49.4% | [9] 0.375% | [10] -20.3%
inactive: [1] 104% | [2] 84.7% | [3] 65.2% | [4] 56.7% | [5] 108% | [7] 63.3% | [8] 61.2%

CCN(CC)CCn1c2ccc(O)cc2c2sc3cc(O)ccc3c(=O)c21
inactive: [1] 57.9% | [2] 48.8% | [3] 20.9% | [4] 26% | [5] 64.9% | [7] 43.5% | [8] 41.6% | [9] 14.6%
active: [6] 3.32% | [10] 9.25%

O=S(=O)(Nc1ccc(Cl)c(C(F)(F)F)c1)c1ccc(-c2cnc(C3CC3)o2)cc1
inactive: [2] 31.5% | [3] 10.7% | [4] 35.5% | [6] 34.6% | [7] 35.6%
active: [1] 5.31% | [5] 3.01% | [8] -8.08% | [9] 9.87% | [10] 5.21%

CCNCCNc1cc(-c2ccc(C(F)(F)F)cc2)c(C#N)c2nc3ccccc3n12
active: [1] -47.6% | [2] -66% | [3] -62% | [4] -88.3% | [5] -67.3% | [6] -88.8% | [7] -96.9% | [8] -88.4% | [9] -42.9% | [10] -32.7%

Cc1cn(-c2cc(NC(=O)c3cccc(C#Cc4cccc5[nH]nc(N)c45)c3)cc(C(F)(F)F)c2)cn1
active: [4] 9.11%
inactive: [1] 22.5% | [2] 56.7% | [3] 29.9% | [5] 78.8% | [6] 21.5% | [7] 75.7% | [8] 35.1% | [9] 15% | [10] 20.7%

O=C1Nc2ccccc2/C1=C/c1cccn1CCCCn1c2ccccc2c(=O)c2ccccc21
inactive: [1] 84% | [2] 86.1% | [3] 97.9% | [4] 49.7% | [5] 104% | [6] 76.3% | [7] 69.5% | [8] 109% | [9] 52.8% | [10] 47.7%

CCOC(=O)c1c(NC(=O)c2ccc(Cl)cc2)sc2c(CN(C)C)c(O)ccc12
inactive: [1] 101% | [2] 93.8% | [3] 83.6% | [4] 67.5% | [5] 108% | [6] 50.7% | [7] 67.2% | [8] 76.3% | [9] 62.6% | [10] 59.5%

CCOc1ccc(NC(=O)CSc2oc(-c3ccccc3)nc2S(=O)(=O)c2ccc(C)cc2)cc1
inactive: [1] 96.6% | [2] 75.1% | [3] 85.2% | [4] 103% | [5] 82.4% | [6] 58.9% | [7] 83.9% | [8] 86.2% | [9] 84.8% | [10] 66.1%

N#Cc1c(-c2ccccc2)cc(-c2ccccc2)n(CCCC(=O)Nc2ccccc2N)c1=O
inactive: [1] 46.4% | [2] 79.1% | [3] 70.5% | [4] 49.1% | [5] 104% | [6] 63.8% | [7] 38.2% | [9] 56.3% | [10] 47.4%
active: [8] -5.55%

COc1cc2ncnc(Nc3ccc(F)c(Cl)c3)c2cc1OCC(=O)N1CCN(c2ccccc2)CC1
inactive: [1] 102% | [2] 77.6% | [3] 80.4% | [4] 46.5% | [5] 42.4% | [6] 50.6% | [7] 50.6% | [8] 61.2% | [9] 103% | [10] 90.3%

Cc1ccc(C)n1-c1ccccc1-n1c(C)ccc1C
inactive: [1] 108% | [2] 92.5% | [3] 93.5% | [4] 98.1% | [5] 128% | [6] 102% | [7] 71.7% | [8] 97.9% | [9] 124% | [10] 78.7%

c1csc(-c2ccc(CNc3c4ccccc4nc4ccccc34)cc2)c1
inactive: [1] 80.8% | [2] 59% | [3] 63.2% | [4] 27.9% | [5] 65.1% | [6] 58.6% | [7] 35.5%
active: [8] -2.45% | [9] 2.57% | [10] 1.96%

CCOC(=O)C1=C(N)Oc2c(sc3c(F)cccc23)C1c1ccc(O)cc1 (stereo not given)
inactive: [1] 14.3% | [2] 42.4% | [3] 56% | [4] 30.1% | [5] 74% | [6] 42.3% | [7] 57.6% | [8] 43.2% | [9] 20.3%
active: [10] 9.73%

C=C1C(=O)O[C@H]2[C@H]1CC/C(COC(=O)/C=C\C(=O)NCc1ccc(Cn3c(=O)sn(CCI)c3=O)cc1)=C\CC[C@@]1(C)O[C@@H]21
active: [9] -28.2% | [10] 3.38%
inactive: [1] 75% | [2] 61.7% | [3] 57.9% | [4] 55.1% | [5] 19.4% | [6] 15.9% | [7] 25.7% | [8] 143%

CN1C(=O)/C(=C\c2c(Cl)cccc2Cl)c2ccccc21
inactive: [1] 97.7% | [2] 87.6% | [3] 94.8% | [4] 75.4% | [5] 89.4% | [6] 97.2% | [7] 68.3% | [8] 55.4% | [9] 89.5% | [10] 79.4%

Nc1[nH]n2cc(-c3ccccc3)nc2c1N=Nc1ccc(S(N)(=O)=O)cc1
inactive: [1] 31.6% | [2] 54.6% | [3] 20.1% | [4] 19.5% | [5] 48.4% | [9] 19.7% | [10] 13.9%
active: [6] 8.58% | [7] 3.86% | [8] 8.19%

O=c1scc(-c2ccc(C(F)(F)F)cc2)s1
inactive: [1] 77.8% | [2] 78.8% | [3] 96.7% | [4] 89.4% | [5] 82.8% | [6] 99.8% | [7] 73% | [8] 77.5% | [9] 88.5% | [10] 94.5%
